# Reference: PubChem BioAssay (NCI)
# “And” between values parts separate entries of the source, which are not always exact repeats. Identical values can stand only once. The panel holds about 83,000 compounds, 20% with a hit somewhere; the sample as a whole holds those more often.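 A percent growth of 40 corresponds to 60% growth inhibition; 0 means no net growth; -100 means all cells died. Active threshold: below 10.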 The source made the active and inactive calls.
# Assays:
# Assay in all cases: NCI-60 one-dose screen, 48 h (100 = growth as untreated, 0 = no growth, -100 = all killed)
# NCI/ADR-RES ovarian = conditions: 10 µM
# T-47D breast = conditions: 10 µM
# BT-549 breast = conditions: 10 µM
# MDA-MB-435 melanoma = conditions: 10 µM
# SW-620 colon = conditions: 10 µM
# HCT-116 colon = conditions: 10 µM
# HCC-2998 colon = conditions: 10 µM
# KM12 colon = conditions: 10 µM
# MCF7 breast = conditions: 10 µM unless noted
Compound,growth (NCI/ADR-RES ovarian),growth (T-47D breast),growth (BT-549 breast),growth (MDA-MB-435 melanoma),growth (SW-620 colon),growth (HCT-116 colon),growth (HCC-2998 colon),growth (KM12 colon),growth (MCF7 breast)
Cn1c(O)c(N=O)c(=O)n(C)c1=O,101% (inactive) and 102% (inactive),101% (inactive) and 97% (inactive),109% (inactive) and 99% (inactive),113% (inactive) and 93.3% (inactive),97% (inactive) and 98.9% (inactive),113% (inactive) and 97.3% (inactive),107% (inactive),102% (inactive) and 98.6% (inactive),
COc1cc2c(c(OC)c1OC)-c1ccc(O)c(=O)cc1[C@@H](NC(C)=O)CC2,74.3% (inactive),18.4% (inactive),59.9% (inactive),45.6% (inactive),50.2% (inactive),26.1% (inactive),66.9% (inactive),57.4% (inactive),
O=[N+]([O-])/C=C/c1ccc(Cl)cc1[N+](=O)[O-],32.1% (inactive),-6.41% (active),,76.8% (inactive),-90.2% (active),-100% (active),105% (inactive),,-69.2% (active)
S=C=NCCc1ccccc1,21.4% (inactive),40.4% (inactive),-20.2% (active),66.4% (inactive),56% (inactive),27.1% (inactive),,41.9% (inactive),
Cc1cc(C)c(C[N+](C)(C)C)c(C)c1C,4.96% (active),-0.376% (active),7.59% (active),9.06% (active),8.53% (active),7.93% (active),,7.87% (active),
CC1CCC2(OC1)OC1C(O)C3C4CCC5CC(OC6OC(CO)C(OC7OC(CO)C(O)C(OC8OCC(O)C(O)C8O)C7OC7OC(CO)C(O)C(OC8OC(CO)C(O)C(O)C8O)C7O)C(O)C6O)C(O)CC5(C)C4CCC3(C)C1C2C (centres undefined),-59.4% (active),50.1% (inactive),-74.8% (active),47.5% (inactive),51.2% (inactive),-72% (active),,34.2% (inactive),
Oc1c(I)cc(I)cc1I,,103% (inactive),,113% (inactive),107% (inactive),,,,95.4% (inactive)
C[C@H]1CC[C@@]2(NC1)O[C@H]1C[C@H]3[C@@H]4CC[C@H]5C[C@@H](O)CC[C@]5(C)[C@H]4CC[C@]3(C)[C@H]1[C@@H]2C,,,,,,,,,29.5% [100 µM] (inactive) and 25.5% [100 µM] (inactive)
NC(=O)c1cc([N+](=O)[O-])c(Cl)c([N+](=O)[O-])c1,111% (inactive),27.5% (inactive),113% (inactive),109% (inactive),-85.2% (active),-79.3% (active),109% (inactive),91.6% (inactive),
COc1cc(/C=C(/C)[N+](=O)[O-])ccc1O,62.4% (inactive) and -17.5% (active),-22.6% (active) and -40.3% (active),79.5% (inactive) and 95.1% (inactive),6.19% (active),-68% (active) and -56.1% (active),-56% (active) and -35.4% (active),30.3% (inactive) and 87.3% (inactive),59.9% (inactive) and 41.9% (inactive),
Cc1ccc(NC(=O)CBr)cc1,106% (inactive),98.5% (inactive),139% (inactive),102% (inactive),92.8% (inactive),106% (inactive),113% (inactive),109% (inactive),
NC(=O)c1cc([N+](=O)[O-])c(Cl)c([N+](=O)[O-])c1Cl,20.4% (inactive),-36.7% (active),68.3% (inactive),11.1% (inactive),-79.9% (active),-39.2% (active),39.2% (inactive),19.1% (inactive),
CC/C(=C/c1ccc(OC)cc1)[N+](=O)[O-],30.3% (inactive),-43.7% (active),-34.5% (active),15.1% (inactive),-76.8% (active),-81.3% (active),85.1% (inactive),33.8% (inactive),
O=C1C=Cc2ccccc2C1=O,93.8% (inactive),97.2% (inactive),,5.35% (active),50.5% (inactive),87.7% (inactive),112% (inactive),,66.1% (inactive)
COc1cc2c(cc1OC)C13CCN4CC5=CCOC6CC(=O)N2C1C6C5CC43 (centres undefined),116% (inactive) and 66.9% (inactive),96.9% (inactive) and 109% (inactive),90.3% (inactive),112% (inactive) and 110% (inactive),115% (inactive) and 106% (inactive),99.4% (inactive) and 102% (inactive),-56.9% (active),101% (inactive) and 100% (inactive),
[Cl][Sn]([c]1ccccc1)([c]1ccccc1)[c]1ccccc1,-37.7% (active),,-83.1% (active),-83.9% (active),-56.2% (active),-97.3% (active),-83.9% (active),,-81.1% (active)
O=C(CCl)Nc1ccc(Cl)cc1,68.3% (inactive),56% (inactive),,48.5% (inactive),39.7% (inactive),18.9% (inactive),98.3% (inactive),,
C[C@]12CC[C@H]3[C@@H](CCC4=CC(=O)CC[C@@H]43)[C@@H]1CC[C@@H]2OC(=O)N(CCCl)N=O,49% (inactive),54.2% (inactive),66.6% (inactive),68.5% (inactive),52.5% (inactive),51.7% (inactive),58.1% (inactive),28.2% (inactive),
CCOP(=O)(OCC)/C(C#N)=C/c1ccc(Br)cc1,107% (inactive),90.8% (inactive),,104% (inactive),105% (inactive),101% (inactive),102% (inactive),,
CC(Cc1ccc2c(c1)OCO2)NN (centres undefined),98.5% (inactive),77.5% (inactive),96.7% (inactive),,98.7% (inactive),85.4% (inactive),101% (inactive),,91.2% (inactive)
NNc1ccccc1,83.1% (inactive),53.9% (inactive),,88.6% (inactive),64.5% (inactive),78.4% (inactive),104% (inactive),64.7% (inactive),86.8% (inactive)
CC(C)c1cc([N+](=O)[O-])cc([N+](=O)[O-])c1O,97.3% (inactive),97.3% (inactive),96.4% (inactive),108% (inactive),100% (inactive),103% (inactive),87.4% (inactive),88.1% (inactive),
COc1cc(/C=C/[N+](=O)[O-])cc(Br)c1OC,60.2% (inactive),16.3% (inactive),8.15% (active),11% (inactive),,-91.7% (active),-90.9% (active),,
COc1cc2c3cc1Oc1c(OC)c(OC)cc4c1C(Cc1ccc(cc1)Oc1cc(ccc1O)CC3N(C)CC2)N(C)CC4 (centres undefined),,,,,,,,,33.8% [100 µM] (inactive) and -96.4% [100 µM] (active)
C#CC1(O)CCC(C(C)(C)C)CC1 (centres undefined),106% (inactive),111% (inactive),122% (inactive),89.8% (inactive),106% (inactive),108% (inactive),,100% (inactive),
CCCCCCCC[N+]12CN3CN(CN(C3)C1)C2,98.9% (inactive),,94.4% (inactive),95% (inactive),89.7% (inactive),93.6% (inactive),98.3% (inactive),,
